Compound activity (PubChem)
CCT chaperon mod = changes cytosolic chaperonin activity; activity change, % (no concentration beside the values), hits read low; purified chaperonin ATPase assay, HTRF ADP detection, 30 min; 0.3% of 360,000 active; in the data active = activity change below about -30%; note: % is set by controls: 0 for no effect and ±100 for the full control effect
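TRiC (40 or 20 nM final, by batch activity) in 30 mM Tris pH 7.4, 100 mM KCl, 5 mM MgCl2, 1 mM DTT was treated with compound at 76 uM single dose, then 10 uM ATP, 30 min at 37 °C. ADP was read by HTRF Transcreener.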
MmCpn inh = blocks the Methanococcus maripaludis chaperonin Mm-Cpn; AID 504842; 0.031% of 330,000 active; Potency, µM (doses to about 76.9 µM), for the others: top-dose activity, negative = inhibition, hits mostly inhibitors; purified Mm-Cpn ATPase, ADP Transcreener TR-FRET; note: potency is the fitted concentration of half-maximal effect; % is set by controls: 0 for no effect and ±100 for the full control effect; nearly all actives have a fitted effect of over 80% in size
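Quantitative HTS used 25 nM Mm-CPN and 10 uM ATP in magnesium/KCl Tris buffer, pH 7.4, with 1 mM DTT. Hydrolysis ran 30 min at 37°C; ADP was read by HTRF.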
pAkt inh = Akt phosphorylation inhibition. 0.32% of 360,000 active. activity change, % for hits at 50 µM. Neuro2A IGF-stimulated pAkt S473 HTRF, 20 min; active compounds read low; in the data active = activity change below about -80%; inconclusive = mostly about -51% to -80%; note: % is set by controls: 0 for no effect and ±100 for the full control effect
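Neuro2A cells (4,500/well, DMEM with 0.5% FBS) were treated with compound at a single 50 µM final concentration, stimulated with 6 nM IGF for 20 min at 37 °C, and lysed. Phospho-Akt Ser473 was read by HTRF as 665/615 ratio ×10^4.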
uPA generation = cell surface uPA generation inhibition. Potency, µM (titrated, usually from 38.3 µM), for inactives: at the top dose activity change, negative = inhibition, hits mostly inhibitors. AID 540303. cell surface uPA generation assay, qHTS. 0.31% of 330,000 active; active = well fitted inhibition curve with a large enough effect; inconclusive = small, poorly fitted or top-dose-only effect; inactive = no such curve, though single readings can be large or run the other way; tested in mouse RAW 264.7 cells; note: potency is the fitted concentration of half-maximal effect; % is set by controls: 0 for no effect and ±100 for the full control effect; nearly all actives have a fitted effect of over 55% in size
Epigenetic derep = epigenetic control regulation, reporter derepression; murine LDR cells, GFP reporter derepression, 30 h; Potency, µM (top dose mostly 53.9 µM), for inactives: top-dose GFP activation, hits mostly activators; 0.2% of 280,000 active; note: potency is the fitted concentration of half-maximal effect; % of control where 0% means no effect; nearly all actives have a fitted effect of over 60% in size
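Murine LDR cells carrying a silenced, genomically integrated CMV-driven GFP reporter were exposed to compound for 30 hours at 37 C. After PBS washes, GFP-positive cells (20–120 um objects) were counted by laser-scanning microplate cytometry.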
MBNL1 CUG block = inhibitors of human MBNL1 binding to CUG repeat RNA; TR-FRET MBNL1-His/biotin-(CUG)12 binding, 665/545 ratio; Potency, µM (highest dose often 57.5 µM), for the others: at the highest dose activity change, negative = inhibition, actives largely listed as inhibitors; 0.036% of 280,000 active; AID 2675; active = well fitted inhibition curve with a large enough effect in the signal ratio, with a control signal flat, not every such curve was filed as active; inconclusive = small, poorly fitted or top-dose-only effect, or effect the other way, or a change in a side signal; inactive = no such curve, though single readings can be large or run the other way; the % refers to the signal ratio; note: potency is the fitted concentration of half-maximal effect; % is set by controls: 0 for no effect and ±100 for the full control effect
Target sequence (Q9NR56 whole entry, looked up): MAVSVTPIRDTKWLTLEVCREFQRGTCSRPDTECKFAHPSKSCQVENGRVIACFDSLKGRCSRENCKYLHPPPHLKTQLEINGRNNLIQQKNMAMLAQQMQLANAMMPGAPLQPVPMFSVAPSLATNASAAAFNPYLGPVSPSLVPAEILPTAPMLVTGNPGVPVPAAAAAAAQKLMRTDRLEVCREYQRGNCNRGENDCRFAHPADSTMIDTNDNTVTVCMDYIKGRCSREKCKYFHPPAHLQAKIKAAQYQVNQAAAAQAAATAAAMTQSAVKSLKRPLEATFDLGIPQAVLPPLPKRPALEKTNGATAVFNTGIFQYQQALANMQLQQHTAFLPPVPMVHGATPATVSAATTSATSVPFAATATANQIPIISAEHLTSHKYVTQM
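TR-FRET between His-tagged MBNL1 and biotin-(CUG)12 RNA, detected with Tb anti-His antibody (0.055 ng/ul) and streptavidin-XL665 (5 nM), 60 min at room temperature. Compounds titrated 92 nM to 58 uM; 665/545 nm ratio normalized to buffer and complex controls.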
Parental c127i = counter-screen for epigenetic modulators: effect in parental c127i cells. Potency, µM, for the others: at the top dose fluorescent cell count, most hits filed as activators. 20% of 60 active. mouse c127i parental cells, fluorescent cell count, 30 h. shares compounds with Epigenetic derep
HCC4017 tox = reduces HCC4017 lung cancer cell viability among epigenetic modulators; 30% of 45 active; Potency, µM (series often up to 46.1 µM), inactives show at the highest dose activity change, negative = cytotoxicity, usual class: cytotoxic; HCC4017 NSCLC viability, CellTiter-Glo ATP luminescence, 72 h; shares compounds with Epigenetic derep; AID 493071
H358 viab = epigenetic modulators: cytotoxicity in H358 lung cancer cells; shares compounds with Epigenetic derep; H358 NSCLC viability, ATP luminescence, 72 h; Potency, µM (titrated, usually from 46.1 µM), for the others: at the highest dose activity change, negative = viability loss, actives largely listed as cytotoxic; 30% of 45 active; AID 493074
MBNL1 TRFRET = MBNL1-poly(CUG) RNA binding inhibition confirmed. 50% of 140 active. shares compounds with MBNL1 CUG block. TR-FRET MBNL1-His / biotin-(CUG)12 binding, 60 min. Potency, µM (series often up to 57.6 µM), for the others: top-dose activity change, negative = inhibition, actives largely listed as inhibitors. AID 493199
MBNL1-CUG Alpha = confirmation of MBNL1-(CUG)12 RNA binding inhibitors, orthogonal format; Potency, µM (doses to about 57.7 µM), inactives show top-dose activity, negative = inhibition, most hits filed as inhibitors; AlphaScreen MBNL1-His / biotin-(CUG)12 binding; AID 493205; 30% of 140 active; shares compounds with MBNL1 CUG block
MBNL1 HTRF CS = hit in HTRF counterscreen for MBNL1-poly(CUG) binding inhibitors; AID 651843; His-Menin/biotin-MLL peptide TR-FRET counterscreen; Potency, µM (doses to about 57.6 µM), for inactives: top-dose activity, negative = inhibition, actives largely listed as inhibitors; shares compounds with MBNL1 CUG block; 20% of 120 active
Starred values were filed as active, the others as inactive; i = inactive; u = inconclusive; x = no result shown. The list is not random: actives were taken first. Their share in the collection is about 0.97%. Unless noted, calls come from the whole dose curve; as a rule, active = well fitted curve in the direction sought with a large enough effect; inconclusive = small, poorly fitted or top-dose-only effect, or another doubt; inactive = no such curve, though single readings can be large; an effect the other way counts as inactive or inconclusive.

SMILES	CCT chaperon mod	MmCpn inh	pAkt inh	uPA generation	Epigenetic derep	MBNL1 CUG block	Parental c127i	HCC4017 tox	H358 viab	others
CCc1cc2c(cc3c(=O)n(CCCC(=O)NCc4cccc(Cl)c4)ncn32)s1	x	x	x	x	3%	x	x	x	x
Cn1nccc1NC(=O)Nc1cccc(Cl)c1	-3	-1%	i	-4%	-1%	32µM*	x	x	x	MBNL1 TRFRET=u;MBNL1-CUG Alpha=u;MBNL1 HTRF CS=33µM*
COC(=O)C1C2CC3c4[nH]c5cc(OC)ccc5c4CCN3CC2CC(OC2CCCCO2)C1OC (stereo not given)	1	x	i	x	x	x	x	x	x
COc1cccc(-c2nc3ccccc3c(=O)o2)c1	1	0%	i	-2%	0%	-10%	x	x	x
O=S(=O)(Nc1ccon1)c1ccc(Br)cc1	-2	-5%	i	1%	x	7%	x	x	x
COC(=O)c1ccc(C(NC(=O)OCc2ccccc2)/C(C)=C/[C@@H](C)C(=O)NCc2nn(-c3ccccc3)nc2C)cc1 (stereo not given in full)	x	x	x	x	1%	x	x	x	x
O=C1CN(c2nc(-c3ccccc3)c3cc(Cl)ccc3n2)c2ccccc2N1	2	-2%	i	0%	u	-19%	14%	-26%	u
COc1ccc(CNC(=O)C(C#N)c2nc3ccccc3nc2N2CCN(C)CC2)cc1 (stereo not given)	0	0%	i	-2%	4%	9%	x	x	x
O=c1c2ccccc2nc(COc2ccccc2)n1/N=C/c1c[nH]c2ccccc12	-5	1%	i	-5%	10µM*	-13%	5%	u	-27%
S=C(Nc1ccccc1)c1ccccn1	5	-2%	i	-4%	5.6µM*	11%	22µM*	-27%	-17%
O=C(CSc1cccc2cccnc12)N1CCCC1	2	-1%	i	2%	0%	20%	x	u	-23%
COc1ccc(N2CC(NC(=O)/C=C\c3ccc4c(c3)OCO4)CC2=O)cc1OC (stereo not given)	x	x	x	x	12%	x	x	x	x
O=C(Cn1cc([N+](=O)[O-])cn1)N1N=C(C(F)F)CC1(O)C(F)F (stereo not given)	-4	-1%	i	-4%	-1%	u	x	x	x
Oc1ccc(Br)cc1C=Nc1ccc2c3c(cccc13)CC2	0	-9%	i	-6%	3.5µM*	x	2%	-11%	u
CCC(=O)NCCn1c(C)cc2ccccc21	-2	-5%	i	11%	0%	u	x	x	x
CCN(CC(=O)Nc1cc(Cl)ccc1C)C(=O)c1ccc(N2CCCC2=O)cc1	-1	2%	i	8%	x	x	x	x	x
CCCOc1cc(N(CC)CC)ccc1/C=C(/C#N)c1nc2ccc(C)cc2[nH]1	-2	3%	i	-6%	2%	7%	2.5µM*	x	x
O=C(OCC1OC(OC(=O)c2cc(O)c(O)c(OC(=O)c3cc(O)c(O)c(O)c3)c2)[C@@H](OC(=O)c2cc(O)c(O)c(OC(=O)c3cc(O)c(O)c(O)c3)c2)C(OC(=O)c2cc(O)c(O)c(OC(=O)c3cc(O)c(O)c(O)c3)c2)C1OC(=O)c1cc(O)c(O)c(OC(=O)c2cc(O)c(O)c(O)c2)c1)c1cc(O)c(O)c(OC(=O)c2cc(O)c(O)c(O)c2)c1 (stereo not given in full)	x	x	x	x	1%	x	x	x	x	MBNL1 TRFRET=0.41µM*;MBNL1-CUG Alpha=0.029µM*
C/C1=C2N=C(/C=C3N=C(/C(C)=C4\[N-]C(C)(C5N=C1C(C)(CCC(=O)NCC(C)OP(=O)([O-])O[C@H]1C(O)C(n6cnc7cc(C)c(C)cc76)O[C@@H]1CO)C5CC(N)=O)C(C)(CC(N)=O)C4CCC(N)=O)C(C)(CC(N)=O)C\3CCC(N)=O)C(C)(C)C/2CCC(N)=O.[CH2-]C1OC(n2cnc3c(N)ncnc32)C(O)C1O.[Co] (stereo not given in full)	x	x	x	x	1%	x	x	x	x	MBNL1 TRFRET=0.12µM*;MBNL1-CUG Alpha=5.2µM*
Nc1nc(CN2CCCCCC2)nc(Nc2ccccc2)n1	0	-9%	i	3%	-2%	-6%	x	x	x
O=C(O)[C@@H](c1ccccc1)N1Cc2ccccc2C1=O	-1	-10%	i	7%	3%	40µM*	x	x	x	MBNL1 TRFRET=26µM*;MBNL1-CUG Alpha=21µM*;MBNL1 HTRF CS=-3%
Cc1ccc(S(=O)(=O)/C(C#N)=C/c2c(Oc3ccc(Cl)cc3)nc3c(C)cccn3c2=O)cc1	x	1%	x	x	2%	x	x	x	x
O=C1CC(c2ccccc2)CC(O)=C1C=NCCc1ccccc1 (stereo not given)	-3	-8%	i	0%	1%	1%	x	x	x
Cc1ccc(/C=[N+](\[O-])c2ccc(N(C)C)cc2)c2nsnc12	0	-145%	i	-16%	u	u	18%	14µM*	28µM*
COc1nc(Nc2nc3ccccc3c(=O)[nH]2)nc2ccc(C)cc12	2	0%	i	-5%	u	-4%	5%	2.8µM*	3.1µM*
COc1ccc(CCNC(=O)C2CC(=O)N(c3ccc(F)cc3)C2)cc1OC (stereo not given)	0	-2%	i	x	0%	0.79µM*	x	x	x	MBNL1 TRFRET=-9%;MBNL1-CUG Alpha=-8%;MBNL1 HTRF CS=0%
O=C(Nc1ccccc1C(=O)NC(Cc1ccccc1)C(=O)O)c1ccco1 (stereo not given)	-1	2%	i	0%	x	-4%	x	x	x
Cc1cc(C)cc(NC(=O)CSc2nc(-c3ccccc3)c3cc(F)ccc3n2)c1	x	x	x	x	-4%	x	x	x	x
CCN(CC)CCCNC(=O)CSc1c2c(nc3cc(Cl)ccc13)CCCC2	0	u	i	-9%	u	99%	5%	u	28µM*
